The record followed here is PubChem BioAssay (Tox21).

Records with an inconclusive call do not appear. Entries that show only a call come without a potency. Active and inactive are the calls of the source. The call rests on the fitted dose curve.
Potency means the concentration at half of the fitted maximal effect.

The test in a line: qHTS assay to identify small molecule antagonists of the estrogen receptor alpha (ER-alpha) signaling pathway using the BG1 cell line (AID 743080).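 Further: BG1 cells stimulated with 17beta-estradiol alongside compound; nearly all actives have a fitted effect of over 25% in size.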 The following applies: BG1Luc4E2 ERE-luciferase antagonist mode, luminescence; series mostly up to 70.3 µM. An excerpt: National Center for Advancing Translational Sciences [NCATS]
NIH Chemical Genomics Center [NCGC]
U.S. Environmental Protection Agency [EPA]
National Institutes of Environmental Health Sciences [NIEHS]
National Toxicology Program [NTP]
U.S. Food and Drug Administration [FDA]
Estrogen receptor (ER), a nuclear hormone receptor, plays an important role in development, metabolic homeostasis and reproduction. Endocrine disrupting chemicals (EDCs) and their interactions with steroid hormone receptors like ER causes disruption of normal endocrine function. Therefore, it is important to understand the effect of environmental chemicals on the ER signaling pathway. To identify ER antagonists, BG1-Luc-4E2 cell line (provided by Dr. Michael Denison from University of California) has been used to screen the Tox21 10K compound library. BG1Luc4E2 cell line endogenously expresses full-length ER-alpha and is stably transfected with a plasmid containing four estrogen responsive elements (ERE) upstream of a luciferase reporter gene.
Tox21 Assay Protocol Summary:
BG1-Luc-4E2 cells were cultured in phenol red free assay medium containing 10% charcoal stripped FBS for 5 days before the assay was performed. The cells were dispensed at 4,000 cells/4 uL of assay medium per well into white wall/solid-bottom 1536-well plates using a Multidrop Combi (ThermoFisher Scientific, Waltham, MA) dispenser. The assay plates were incubated at a 37C and 5% CO2 for 24 h, and then 23 nL of compounds dissolved in DMSO, positive controls or DMSO only was transferred to the assay plate using a Pintool station (Kalypsys, San Diego, CA), followed by addition of 1 uL of 17beta-estradiol in assay medium using a Flying Reagent Dispenser (Aurora Discovery, San Diego, CA). After the plates were incubated at 37 C and 5% CO2 for 21.5 h, 1 uL of CellTiter-Fluor reagent (Promega, Madison, WI) of measuring cytotoxicity was added using Flying Reagent Dispenser (FRD) to each well. The assay plates were incubated at 37 C and 5% CO2 for additional 30 min and the fluorescence intensity was quantified by a ViewLux plate reader (PerkinElmer, Shelton, CT). For measuring luciferase reporter gene activity, 4 uL of ONE-Glo reagent (Promega) was added to each plate using an FRD and luminescence was quantified by a ViewLux plate reader after 30 min incubation at room temperature.
A general note: In qHTS, concentration-response curves come from the screen itself.
For the compound `CC(=O)O[C@H]1C[C@@H]2CC[C@@H]3[C@H](CC[C@@]4(C)[C@H]3C[C@H]([N+]3(C)CCCCC3)[C@@H]4OC(C)=O)[C@@]2(C)C[C@@H]1N1CCCCC1`, the Potency result is “inactive”. For `CC[C@H](C)[C@@H](C(=O)O)n1sc2ccccc2c1=O`, the Potency entry is “inactive”. With `CC(=O)NCCCS(=O)(=O)O`, the Potency entry was “inactive”. `CCOC(=O)C1=C(C)NC(C)=C(C(=O)OC)C1c1cccc([N+](=O)[O-])c1` (stereo not given): the Potency entry was “inactive”.

For `CC(C)(C)C1CCCCC1O` (stereo not given), the Potency entry was “inactive”.

Turning to `CC(C)(C)c1cc(CO)cc(C(C)(C)C)c1O`, the Potency is 69.9 µM (active). On to `CCC(=O)OC(C)(C)C1CC=C(C)CC1` (stereo not given), for which the Potency entry is “inactive”. The result for `Cn1c(=O)c2c(ncn2CC(O)CO)n(C)c1=O` (stereo not given) reads “inactive”; that for `OCCC1CCCCN1` (stereo not given), “inactive”. With `CCC(C)N(C)C(=O)c1cc2ccccc2c(-c2ccccc2Cl)n1` (stereo not given), the Potency result was “inactive”. In the case of `CCOC(=O)C1=NN(c2ccccc2)C(=O)C1`, the Potency entry was “inactive”. Take `Cc1occc1S`: the Potency entry is “inactive”. For the compound `CCCCCCCCN(C)C`, the Potency result is “inactive”.

Take `NCCCOCCOCCOCCCN`: the Potency result was “inactive”. As to `O=C(CCN1CCN2CCCC2C1)N1c2ccccc2Sc2ccc(Cl)cc21` (stereo not given), the Potency result was “inactive”. Take `CN1CCC(OC(c2ccccc2)c2ccccc2)CC1`: the Potency entry is “inactive”.

`O=c1c2ccccc2nnn1CCl`: the Potency result is “inactive”. With `CCCCC(CC)COCCCN` (stereo not given) the entry was “inactive”; with `CC(C)NCC(O)c1cc(O)cc(O)c1` (stereo not given), “inactive”; with `O=C(c1ccc(O)cc1)c1ccc(O)cc1`, “inactive”. For the compound `NC1CCN(c2nc3c(cc2F)c(=O)c(C(=O)O)cn3-c2ccc(F)cc2F)C1` (stereo not given), the Potency result was “inactive”.

Turning to `CCCC(=O)OCC`, the Potency entry was “inactive”. Consider `CC(C)CCCC(C)CCO` (stereo not given), for which the Potency result is “inactive”. In the case of `CC1=CCC(C(C)C)C=C1` (stereo not given), the Potency entry is “inactive”.

For the compound `N[C@H]1C(O)O[C@H](CO)[C@H](O)[C@@H]1O` (stereo not given in full), the Potency entry was “inactive”. For the compound `O=C(O)Cn1c(C(=O)Nc2nc(-c3ccccc3Cl)cs2)cc2ccccc21`, the Potency result was “inactive”.

`O=C(O)C(c1ccc(Cl)cc1)c1ccc(Cl)cc1`: the Potency result is “inactive”. The result for `Oc1ccc(Sc2ccc(O)cc2)cc1` reads “inactive”; that for `Oc1ccc(C(O)CNCCCCCCNCC(O)c2ccc(O)c(O)c2)cc1O` (stereo not given), “inactive”; that for `O=S(=O)(O)c1ccc(O)c2ncccc12`, “inactive”.

For `CCN(CC)C(C)CN1c2ccccc2Sc2ccccc21` (stereo not given), the Potency result is “inactive”. With `COc1ccc(OC)c(OC)c1`, the Potency entry is “inactive”.

For `Cc1ccc(C(N)=O)cc1N`, the Potency entry is “inactive”. With `C=C(C)C(=O)OCCOc1ccccc1` the entry was “inactive”.

`CNCC[C@@H](Oc1ccccc1C)c1ccccc1`: the Potency result is “inactive”. Turning to `CCCCCCCCCCCCC(=O)O`, the Potency result was “inactive”. `CC(C)CC=O`: the Potency result is “inactive”. The result for `CN(C)CC[C@@H](c1ccc(Br)cc1)c1ccccn1` reads “inactive”; that for `CCOC(=O)CC(=O)c1cc(F)c(Cl)nc1Cl`, “inactive”; that for `C=CCCCCCC`, “inactive”.
